# The list is not random: actives were taken first. Their share in the collection is about 0.3%.
# NPYLR7 ag = mosquito NPYLR7 agonism; HEK293T NPYLR7/Galpha15, GCaMP6s calcium fluorescence; 0.15% of 270,000 active; AID 1259423; activation, % at 10 µM; in the data active = activation above about 40%;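 also: 0% = vehicle and 100% = reference agonist at the receptor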
# mcGAS lum = blocks mouse cGAS activity; recombinant cGAS, Kinase-Glo ATP depletion luminescence; inhibition, % at 12.5 µM; 0.15% of 160,000 active; AID 1259399;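 also: 0% = negative control wells and 100% = reference inhibitor with no enzyme activity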
# hcGAS lum = inhibitors of human cGAS; 0.081% of 290,000 active; recombinant h-cGAS, ATP depletion, Kinase-Glo luminescence; inhibition, % at 12.5 µM;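 also: 0% = vehicle reaction and 100% = reaction without DNA for no activity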
# Target sequence (Q8N884 whole entry, looked up): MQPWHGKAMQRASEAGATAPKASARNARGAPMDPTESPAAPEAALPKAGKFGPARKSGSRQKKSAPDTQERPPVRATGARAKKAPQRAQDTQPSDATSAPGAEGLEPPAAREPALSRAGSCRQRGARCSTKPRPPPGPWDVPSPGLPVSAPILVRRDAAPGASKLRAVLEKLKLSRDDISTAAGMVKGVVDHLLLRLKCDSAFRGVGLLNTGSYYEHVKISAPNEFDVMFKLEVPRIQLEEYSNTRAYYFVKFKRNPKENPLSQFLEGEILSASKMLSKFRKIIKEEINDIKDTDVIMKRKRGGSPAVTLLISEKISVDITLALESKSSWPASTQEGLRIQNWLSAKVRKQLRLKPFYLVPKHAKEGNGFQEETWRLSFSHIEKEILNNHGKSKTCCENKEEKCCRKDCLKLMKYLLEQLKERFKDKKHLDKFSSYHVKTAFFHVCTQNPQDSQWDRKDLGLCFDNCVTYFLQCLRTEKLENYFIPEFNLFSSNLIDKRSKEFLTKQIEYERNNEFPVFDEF
# * = called active by the depositor; x = no result given; ! = a repeat was not active. Rule as the data show it, unless noted: active = inhibition above about 40%; inactive = the rest.
SMILES,NPYLR7 ag,mcGAS lum,hcGAS lum
N#CC(=Cc1cccn1-c1ccc([N+](=O)[O-])cc1)c1nc2ccccc2[nH]1,-5.3,x,-3.1
c1ccc2c(-c3cc(NC4CCNCC4)nc4[nH]ccc34)n[nH]c2c1,23.7,-10.9,18.7
C(=Cc1ccccc1)C=NNc1ncnc2ccccc12,161.3*,x,-6.2
Nc1ccc(/C=C/c2nc3ccccc3o2)cc1,1.9,-2.4,-1.5
S=c1[nH]nc(SCc2cccc3ccccc23)s1,-5.8,-3.2,-5.2
CCn1cc(C(CC(=O)N2CCC3(CC2)OCCO3)c2ccc(F)cc2)c2ccccc21 (stereo unspecified),4.7,-4.8,-3.6
COc1ccc(CCn2c(-c3cc(OC)c(OC)c(OC)c3)nc3ccc(Br)cc3c2=O)cc1,5.7,-7.3,-8.5
CCOC(=O)CCCNC(=O)N1CCN(c2ccc(NC(=O)c3ccccc3OCC)cn2)CC1,17.8,-8.5,-2.2
CN(CCc1ccncc1)S(=O)(=O)c1ccc(N2C(=O)CCS2(=O)=O)cc1,0.6,x,-1.5
CCCS(=O)(=O)N1CCN=C1SCc1cc(C)ccc1C,8.9,-7.0,-8.4
CC(C(=O)O)N1C(=O)/C(=C\c2ccc(O)cc2)SC1=S (stereo unspecified),62.3*,2.2,0.1
O=c1oc2ccc3ccccc3c2cc1-c1nnc(-c2ccccc2)o1,-6.2,-2.0,46.4*
Cc1sc2nc(CN3CCCCC3)nc(N)c2c1C,5.5,-6.4,-12.4
CCCCCC(C)NCc1cnc(SC)nc1N1CCCC1 (stereo unspecified),4.3,0.4,3.9
O=C(O)C1C2CC3C1C(=O)Oc1ccccc1C1c4sc(=O)[nH]c4SC2C13 (stereo unspecified),15.3,13.7,-4.0
O=C1NC(=S)SC1=Cc1c(F)cccc1F,-10.0,x,41.6*
N#Cc1c(-c2ccccc2)cc(=O)n2c1[nH]c1ccccc12,3.7,x,1.2
COc1ccc(-c2cc3c(cn2)nc(NCc2ccccc2)n3C)c(C)c1,-2.4,-5.3,-1.7
Cc1ccc(S(=O)(=O)Nc2cc(Cl)ccc2F)cc1C,3.0,-1.6,7.7
CCOC(=O)c1c(CN2CCCCC2)n(-c2ccccc2)c2cc(Br)c(O)c(CN(C)C)c12,-12.3,-3.9,-4.5
Cc1cnc(C(=O)OCC(=O)C(C#N)c2nc(C)cs2)cn1 (stereo unspecified),0.7,x,-7.4
CC(C)Oc1c(-c2ccco2)c(=O)c1=O,-6.3,x,65.8*
CC(C)(C)c1ccc(OCC(=O)Nc2cc(-c3ccccc3)nn2-c2ccccc2Cl)cc1,24.6,-7.6,-4.4
COC(=O)c1ccc(/C=C2/SC(=S)N(C(C(=O)O)C(C)C)C2=O)cc1 (stereo unspecified),-1.9,-6.7,-2.5
CCCS(=O)(=O)N1CCC(C(=O)Nc2ccc(N3CCCC3)nc2)CC1,7.6,x,-7.1
SMILES,NPYLR7 ag,mcGAS lum,hcGAS lum
NC(=O)N/N=c1\oc2ccccc2cc1-c1nc2ccccc2[nH]1,-2.3,48.2*,-4.6
c1cnc(-c2cc(NC3CCNCC3)nc3[nH]ccc23)nc1,29.9,-3.3,45.6*
O=C(c1ccc2c(c1)OCO2)N1CCN(C(C(=O)N2CCc3ccccc3C2)C2CCCC2)CC1 (stereo unspecified),-5.1,x,1.2
CC(C)(C)c1cc2nc(-c3ccccc3F)cc(C(=O)O)n2n1,-7.2,x,-0.8
c1ccc(CC(Cc2ccccc2)=NNc2nncc3ccccc23)cc1,0.6,x,-5.1
CCOC(=O)c1ccc(N=c2oc3ccccc3cc2-c2nc3ccccc3[nH]2)cc1,-0.2,-4.8,-4.1
CC(=O)Nc1sc2c(c1-c1nc3ccccc3s1)CCN(C(C)C)C2,21.5,103.9*,78.1*
O=C(CNc1cc(F)ccc1-n1cccn1)NCc1ccco1,-6.9,-6.7,-0.8
CCOc1ccc(S(=O)(=O)Nc2cc(Sc3ncn[nH]3)c(O)c3ccccc23)cc1,-10.0,7.9,-6.7
COCCN1CC(CO)C2(CCN(C(=O)C3CC=CC3)CC2)C1 (stereo unspecified),x,-7.5,44.8*
O=C1OC(c2ccc(Cl)c([N+](=O)[O-])c2)=N/C1=C\c1cc2cc3c4c(c2oc1=O)CCCN4CCC3,123.2*,-4.8,-7.0
COc1ccc(NCc2ccc(OC)c(Br)c2)cn1,85.7*,-8.7,-12.5
O=C(CCc1ccccc1)Nc1ccnn1C1CCN(Cc2nccs2)CC1,10.8,x,-11.6
COCc1ccc(CN2CCCC(CNS(=O)(=O)Cc3ccccc3)C2)o1 (stereo unspecified),23.4,x,-10.3
COc1cc(-c2cc(C(=O)NCc3cc(C(F)(F)F)ccc3F)c3ccccc3n2)cc(OC)c1OC,23.0,-7.0,-10.0
COCCCn1c(C)cn2c3c(=O)n(Cc4ccc(Cl)cc4)c(=O)n(C)c3nc12,12.3,x,-8.7
N#CCCNN=Cc1cc(I)c(O)c(I)c1,-1.0,99.0*,54.7*
Cc1ccc(NC(=O)c2cc(C3CC3)n(C3CCS(=O)(=O)C3)n2)cc1F (stereo unspecified),1.6,-6.8,-8.9
COc1ccc(NCc2cc(OC)c3c(c2)OCCO3)cn1,3.5,-5.7,-5.8
COc1ccc(C(=O)Nc2ccccc2C(=O)NCCN2CCOCC2)o1,x,x,-5.3
O=C(Nc1ccccc1F)c1ccc2c(c1)S(=O)(=O)Nc1ncnn1-2,-8.1,-8.4,-1.3
O=C(c1nccc2ccccc12)N1CCN(CC2CCCC2)CC1,125.6*,x,-3.5
COc1cc(/C=C/c2nc3ccccc3o2)cc(Cl)c1O,334.1*,-12.6,-2.7
Cc1cnc(C(=O)N2CCN(Cc3ccc(-c4noc(C5CCCC5)n4)cc3)CC2)cn1,3.9,-6.4,-6.9
CCN(CC)CCCC(C)Nc1c2ccc(Cl)cc2nc2ccc(OC)cc12 (stereo unspecified),66.7*,29.3,64.2*!
SMILES,NPYLR7 ag,mcGAS lum,hcGAS lum
COc1cc(C)c2c(c1C=O)Oc1c(c(C)c(O)c3c1C(O)OC3=O)OC2=O (stereo unspecified),-12.8,40.6*,69.8*
Cc1cc(O)c(C=O)c2c1C(=O)Oc1c(C)c(O)c3c(c1O2)C(O)OC3=O (stereo unspecified),-8.4,x,42.2*
CC(C)NC(=O)C(C#N)=Cc1ccc(O)cc1,3.6,1.9,6.7
Cc1nc(-c2ccsc2)sc1C(=O)NCc1ccccc1,0.1,-7.4,-5.0
CCOC(=O)c1nn(-c2ccccc2)c(=O)c2c(NC(=O)Cc3cccc4ccccc34)scc12,1.6,-4.4,1.0
O=C(CNCc1ccccc1)N1CC(=O)N(c2cccc(Cl)c2)C1,45.8*,1.5,3.9
C=CCOC(CN1CCN(C(=O)CCC(=O)OCC)CC1)c1cccc(N2CCCC2)c1 (stereo unspecified),x,0.3,-2.2
COc1ccc(OC)c(CCNc2nc3cnc(-c4cccc5ccccc45)cc3n2C)c1,59.2*,-7.3,-5.6
CCC(CC)NC(=O)CN1c2cccc3cccc(c23)S1(=O)=O,13.2,x,-16.2
Cc1cc(O)c(CN2CCN(C)CC2)c2c1C(=O)/C(=C/c1cc3ccccc3o1)O2,7.6,-8.7,-7.8
CSCCC(C(=O)O)N1C(=O)/C(=C/c2ccc(C)cc2)SC1=S (stereo unspecified),-5.5,29.4,-0.8
CCN1CCN(c2ccc(C(=O)C=Cc3ccc(O)c(OC)c3)cc2F)CC1,92.9*,x,-8.0
O=C(NCCN1CCCC1)c1cc2n(n1)CCN(Cc1ccccc1C(F)(F)F)C2=O,8.5,-2.5,2.7
COc1c(O)cc2c(=O)oc3c(OC)c(O)cc4c(=O)oc1c2c34,3.7,7.8,75.3*

# Bioassay records as filed in PubChem.
